Screen size: about 290,000 compounds; about 490 (0.17%) were called active. Cut-off read from the data, not from the text of the source: active = inhibition above about 37%; inactive = the rest. This excerpt belongs to a sample that is enriched for actives.
assay: compounds displacing fluorescent DNA intercalator, primary screen, artefact control for HCV NS3 helicase inhibitor project, biochemical, FID fluorescence (AID 1845); conditions: DNA fluorescent intercalator displacement, at 7.9 µM, stronger effect = higher value;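 note: 0% = vehicle and 100% = reference compound; higher means more ethidium bromide displaced from hairpin DNA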

Row | SMILES | inhibition
1 | Cc1cc(O)c(C(=O)/C=C/c2c(F)c(F)c(F)c(F)c2F)c(=O)o1 | -15.9% (inactive)
2 | O=C(Cn1c(NCCO)nc2ccccc21)c1ccc(Cl)cc1Cl | 8.95% (inactive)
3 | CC1CN(C(=O)CCC(=O)NCc2cccnc2)c2ccccc2O1 (centres undefined) | -10.2% (inactive)
4 | Cc1cc(OCC(=O)N2CCN(c3ncccn3)CC2)ccc1Cl | -46.1% (inactive)
5 | O=C(N/N=C/c1cccc(Br)c1)c1ccc(N2CCCC2=O)cc1 | -27.4% (inactive)
6 | COc1ccc(CCNC(=O)CN2C(=O)CCSc3ccccc32)c(OC)c1 | -32% (inactive)
7 | O=C(CSc1nc2nccnc2c(=O)n1Cc1cccs1)Nc1ccccc1F | -11.4% (inactive)
8 | CCOC(=O)c1c(NC(=S)NC)sc2c1CCCC2 | -4.6% (inactive)
9 | Cc1ccccc1OCC(=O)Nc1nnc(S(=O)(=O)N2CCCC2)s1 | -35.4% (inactive)
10 | CC(=O)c1ccc(NC(=O)c2sc3nc4n(c(=O)c3c2C)CCCCC4)cc1 | -25.9% (inactive)
11 | CN(C)CCCn1c(SCc2ccc(Cl)cc2)nnc1-c1ccncc1 | 3.61% (inactive)
12 | CCC(C)(C)NC(=O)C(c1cccc(OC)c1OC)N(CC(C)C)C(=O)CCC(=O)Nc1cc(C)on1 (centres undefined) | -44.5% (inactive)
13 | O=C(O)CC(c1ccccc1F)N1Cc2ccccc2C1=O (centres undefined) | -5.32% (inactive)
14 | CS(=O)(=O)N(CC(=O)N/N=C/c1ccccn1)c1ccc(Oc2ccccc2)cc1 | -33.5% (inactive)
15 | CC(C)C[C@H](NC(=O)C1CCC(CNC(=O)[C@@H]2CCCN2C(=O)OC(C)(C)C)CC1)C(=O)O (some centres undefined) | -30.2% (inactive)
16 | OCCNc1nc(Nc2ccc(Cl)c(Cl)c2)nc2ccccc12 | 40.6% (active)
17 | O=C(NCCN1CCN(C(=O)c2cccc([N+](=O)[O-])c2)CC1)C(=O)NCc1ccc(Cl)cc1 | -23.5% (inactive)
18 | COCCNC(=O)c1ccc(S(=O)(=O)c2ccc(Cl)cc2)c(NC(C)=O)c1 | 0.74% (inactive)
19 | Cc1cc(C)c2c(Cn3ccnc3)cc(=O)oc2c1 | -1.43% (inactive)
20 | CCN(CC)CCNC(=O)Cn1cnc2sc(C)c(S(=O)(=O)N3CCOCC3)c2c1=O | 11.1% (inactive)

Row | SMILES | inhibition
21 | Cc1cccc(NC(=O)CCN2CC(C)CC(C)C2)c1 (centres undefined) | 6.82% (inactive)
22 | CCCNC(=O)c1cnc(-c2ccccc2)nc1-c1ccccc1 | -20.5% (inactive)
23 | COc1ccc(C(=O)COC(=O)Cn2cnc3c2c(=O)n(C)c(=O)n3C)c(OC)c1 | -23% (inactive)
24 | Cc1cccc(-c2nc(CS(=O)CC(=O)NC(C)CCc3ccccc3)c(C)o2)c1 (centres undefined) | -57.2% (inactive)
25 | O=C(Nc1ccccc1F)c1ccc(Cn2cc(Br)cn2)cc1 | -14.8% (inactive)
26 | CC[n+]1cc(C)ccc1/C=C/c1ccc(N(C)C)cc1 | -33.2% (inactive)
27 | Cc1cc(C)c2nc3nc(C)cc(C)c3c(N)c2c1 | 62.7% (active)
28 | CC(=O)c1sc(N/N=C/c2ccc(C(C)C)cc2)nc1C | 4.61% (inactive)
29 | O=C(/C=C/c1ccc([N+](=O)[O-])o1)NNC(=O)c1ccc(F)cc1 | -4.43% (inactive)
30 | CN(C)c1cccc(C(=O)N2CCC(n3nccc3NC(=O)C3CCOC3)CC2)c1 (centres undefined) | -16.7% (inactive)
31 | CCOc1ccc(NC(=O)C(C)N2C(=O)c3ccccc3C2=O)cc1 (centres undefined) | -4.96% (inactive)
32 | O=S1(=O)N=C(N(CCO)/N=C/c2ccccc2F)c2ccccc21 | -16.3% (inactive)
33 | CC(=O)c1cc(CN2CCC(n3nccc3NC(=O)c3ccccc3Cl)CC2)cs1 | -5.43% (inactive)
34 | CCC1CCCCN1CCCNC(=O)Cn1nc(-c2ccccc2)ccc1=O (centres undefined) | 0.11% (inactive)
35 | COc1ccc(CNC(=O)C(c2ccc(O)cc2)N(Cc2ccco2)C(=O)c2snc(C(N)=O)c2N)cc1 (centres undefined) | -26.1% (inactive)
36 | O=C(NCCN1CCOCC1)c1ccc2c(c1)ncn2C1CCCC1 | -5.28% (inactive)
37 | Cc1ccc(C(=O)N/C(=C/c2ccc(-c3cccc([N+](=O)[O-])c3)o2)C(=O)NCCCN(C)C)cc1 | 41.5% (active)
38 | CCN(CC)CCCNC(=O)Cn1cnc2sc(C)c(S(=O)(=O)N3CCN(c4ncccn4)CC3)c2c1=O | 26.1% (inactive)
39 | Cc1cc(=O)[nH]c(Nc2cccc(Br)c2)n1 | -6.32% (inactive)
40 | CCC1OC(c2ccc([N+](=O)[O-])cc2)=Nc2ccccc21 (centres undefined) | 0.06% (inactive)

Row | SMILES | inhibition
41 | Cc1ccc(C(C)C)c(OCCSc2nc3ccccc3n2CC(=O)O)c1 | -11.6% (inactive)
42 | CC(=O)Nc1ccc(NC(=O)COc2ncnc3ccccc23)cc1 | -0.17% (inactive)
43 | C#CCOCCOCCOCCNc1nc(N2CCN(C(=O)[C@H](CCC(=O)O)n3cc(C(N)CO)nn3)CC2)nc(N2CCN(C(=O)[C@H](Cc3ccc(O)cc3)n3cc(C(N)[C@H](C)CC)nn3)CC2)n1 (some centres undefined) | 6.75% (inactive)
44 | COc1ccc(CSc2nnnn2-c2ccc(O)cc2)cc1F | -6.37% (inactive)
45 | Cc1ccc(C(=O)N/C(=C\c2cn(S(=O)(=O)N(C)C)c3ccccc23)C(=O)N2CCCC2)cc1 | -52.8% (inactive)
46 | O=C(c1ccc(Cn2cc([N+](=O)[O-])cn2)o1)N1CCCC1 | -4.09% (inactive)
47 | O=C(NCCN1CCOCC1)c1ccc(/C=C2\Sc3ccccc3N(Cc3ccc(F)cc3)C2=O)cc1 | 0.94% (inactive)
48 | CCOc1ccc(NC(=O)c2ccc(NC(=O)C3CCCO3)cc2)cc1 (centres undefined) | -28.7% (inactive)
49 | COc1ccc(CC(=O)N/N=C(\C)c2ccccn2)cc1 | -6.95% (inactive)
50 | O=C(/C=C/c1ccco1)NC(=S)Nc1ccccc1Br | -8.41% (inactive)
51 | O=C(c1c(F)cccc1F)N1CCN(c2ncc(Br)cn2)CC1 | -20.1% (inactive)
52 | O=C(O)c1ccc2c(=O)n3c(nc2c1)/C(=C/c1ccc(Cl)c([N+](=O)[O-])c1)CC3 | -14.2% (inactive)
53 | COc1ccc(Br)cc1CN(C)CC(=O)Nc1cc([N+](=O)[O-])ccc1OC | 0.14% (inactive)
54 | NC(=O)COC(=O)c1ccc2c(c1)C(=O)N(Cc1ccco1)C2=O | -2.94% (inactive)
55 | CN1C(=O)/C(=C/c2ccc(C(=O)NC3CCCC3)cc2)Oc2ccccc21 | 1.1% (inactive)
56 | Cc1c2cnn(CC(=O)NCc3ccccn3)c(=O)c2c(C)n1Cc1ccc(Cl)cc1 | -39% (inactive)
57 | c1ccc2cc3c(NCCN4CCOCC4)ccnc3cc2c1 | 63.9% (active)
58 | CC1CN(C(=O)CCC(=O)NCCCN2CCC(Cc3ccccc3)CC2)c2cc(Cl)ccc2O1 (centres undefined) | 41.2% (active)
59 | Cc1cc(C)n(CCNS(=O)(=O)c2ccc(Cl)cc2)n1 | -8.78% (inactive)

— PubChem BioAssay AID1845 (The Scripps Research Institute Molecular Screening Center, 2009)
